Measurements from PubChem BioAssay.
Values without a mark were called inactive. Calls of active or inactive are those of the source.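 How the source made its calls: active means differentiation response of at least 50%, scaled between solvent and reference control, from cells with both markers; inactive means the rest.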

Test: AML differentiation inducers, ER-HoxA9 marrow cells – cell-based, GFP/MAC1 double positive, flow cytometry, validation set, primary screen (AID 588685);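 further: compound exposure lasts four days before antibody staining and flow analysis; 0% = DMSO wells and 100% = 5 µM fulvestrant positive control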
Conditions: active compounds read high, normalized: vehicle 0, fulvestrant 100

| Structure (SMILES) | differentiation response |
| --- | --- |
| Cc1oc2cc(O)cc(O)c2c(=O)c1-c1ccc2c(c1)OCCCO2 | 12% |
| O=C(c1ccco1)N1CCCN(Cc2nc(-c3ccc4c(c3)OCO4)no2)CC1 | -11.5% |
| COc1ccc2nc(S(=O)Cc3ncc(C)c(OC)c3C)[nH]c2c1 (stereo not given) | 52.5% (active) |
| CSCCC(NC(C)=O)C(=O)Oc1ccc2c3c(c(=O)oc2c1)CCCC3 (stereo not given) | 0.24% |
| CCOC(=O)C1NN=C(C(=O)c2ccccc2)C1c1ccc(Cl)cc1 (stereo not given) | -6.03% |
| CSCCC(NC(=O)OC(C)(C)C)C(=O)Oc1ccc2c(=O)c(-c3ccc4c(c3)OCCO4)coc2c1 (stereo not given) | 5.6% |
| COc1cc2c(cc1OC)/C(=C/c1ccc(Cl)cc1)C(=O)OC2 | -2.46% |
| COc1ccc(-c2coc3c(CN4CCOCC4)c(O)ccc3c2=O)cc1 | -3.11% |
| OCCC1CN(Cc2ccccc2-c2ccco2)CCN1C1CCCC1 (stereo not given) | -3.02% |
| O=C(O)C1CCN(C(=O)COc2ccc3c4c(c(=O)oc3c2)CCC4)CC1 | -1.05% |
| Cc1ccc(C(=O)NCCNC(=O)c2ccccc2)cc1 | -18.8% |
| CC(=O)OCC(=O)[C@@]1(O)CC[C@H]2[C@@H]3CCC4=CC(=O)C=C[C@]4(C)[C@H]3[C@@H](O)C[C@@]21C | 5.73% |
| CCCc1cc(C(N)=S)ccn1 | -18.4% |
| Cc1ccc(Cl)c(Nc2ccccc2C(=O)O)c1Cl | -4.99% |
| COc1ccccc1/C=C/C(=O)OCCN1CCOCC1 | -4.91% |
